Test [1] deals with Luciferin 4-monooxygenase (Photinus pyralis) (UniProt P08659). The experiment in a line: Primary firefly luciferase (FLuc) qHTS assay for identification of artifact compounds. (AID 1845220).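 For activity change, negative = inhibition: series mostly up to about 54 µM; plate controls were DMSO vehicle for no effect and no enzyme for full effect.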 Note: nearly all actives have a fitted effect of over 60% in size. Note: potency is the fitted concentration of half-maximal effect. Put shortly:
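Reaction readout was CCD-imaged luminescence, taken 5 min after adding 10 nM purified firefly enzyme to compound-treated wells holding 10 uM luciferin and ATP in pH 7.6 buffer.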
Background: Quantitative high-throughput screening tests each substance at several concentrations.

Test [2] can be described thus: Primary fluorescence-based thiol-reactive (MSTI) qHTS assay for identification of artifact compounds. (AID 1845221).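 For activity change, negative = thiol reactive: series mostly up to about 54 µM; thiol-reactive compounds lower the probe fluorescence signal.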 Note: nearly all actives have a fitted effect of over 65% in size. Note: potency is the fitted concentration of half-maximal effect. Put shortly:
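MSTI probe at 4 uM final in 2% DMSO/PBS pH 7.4; compounds, 1 h at room temperature in dark. Fluorescence Ex/Em 525/598 nm, normalised to Acetyl-MSTI and MSTI, fitted to 4-parameter Hill.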

The test system of test [3] is Nanoluciferase (engineered Oplophorus gracilirostris luciferase). The experiment in a line: Primary Nanoluciferase (NLuc) qHTS assay for identification of artifact compounds. (AID 1845222).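 Note: NLuc secreted into diluted conditioned medium of S16 cells; series mostly up to about 54 µM.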 Put shortly:
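Concentration-response data were obtained by luminescence after 5 min with Nano-Glo substrate at 1:100. The enzyme was diluted S16 NLuc-expressing cell medium, preincubated with compound for 15 min at RT. Curves were fitted with a 4-parameter Hill model.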

For test [4], the target named is Phospholipid hydroperoxide glutathione peroxidase GPX4 (Homo sapiens) (UniProt P36969). The experiment in a line: Primary qHTS Assay for Inhibitors of Recombinant Selenoprotein Glutathione Peroxidase 4 (GPX4) (AID 1845192). Note: series mostly up to about 50 µM; % is set by controls: 0 for no effect and ±100 for the full control effect; nearly all actives have a fitted effect of over 65% in size. The procedure, abridged: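 qHTS, GR-coupled: GPX4 200 nM + cpd 30 min RT → GSH 1 mM, NADPH 0.5 mM, GR 100 nM → CHP 0.5 mM start; fluor 340/450 at t0 and t15 min; no-enzyme wells as control.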
Phospholipid hydroperoxide glutathione peroxidase GPX4 (Homo sapiens), sequence (P36969 whole entry, looked up): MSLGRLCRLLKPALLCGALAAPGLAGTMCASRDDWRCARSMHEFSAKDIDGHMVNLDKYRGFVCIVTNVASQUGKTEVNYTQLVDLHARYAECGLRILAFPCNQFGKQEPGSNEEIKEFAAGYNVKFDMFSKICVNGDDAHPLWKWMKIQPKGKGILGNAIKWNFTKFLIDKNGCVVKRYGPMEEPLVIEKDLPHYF

Test [5] can be described thus: Primary redox qHTS assay for identification of artifact compounds. (AID 1845223).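 Note: 0% = DMSO and 100% = reference compound.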 The procedure, abridged: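 Redox-cycling detection via DTT (250 uM final) oxidation coupled to Amplex Red (25 uM)/HRP (250 mU/mL) in HBSS. 15 min preincubation plus 30 min after DTT, room temperature. Ex/Em 525/598 nm; 4-parameter Hill fit against DMSO and 10 uM DA3003.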

Values without a mark were called inactive. Records with an inconclusive call do not appear. Activity calls are given as the source filed them. Calls come from the whole dose curve; as a rule, active = well fitted curve in the direction sought with a large enough effect; inconclusive = small, poorly fitted or top-dose-only effect, or another doubt; inactive = no such curve, though single readings can be large; an effect the other way counts as inactive or inconclusive. Where a SMILES comes first, the peptide text is derived from it. [ ]: non-standard residue; d: D form. Hyp = O=C(O)[CH]1C[CH](O)CN1; Phe(ol) = N[CH](CO)Cc1ccccc1; Iva = CC[C](C)(N)C(=O)O; Aib = CC(C)(N)C(=O)O

Turning to `Cc1cc(-c2nc3cc(F)ccc3s2)ccc1NC(=O)[C@@H](N)CCCCN`, the Potency in test [1] is 1900 nM (active). Besides, the Potency result in test [2] and in test [3] was “inactive” throughout.

For `COc1cc(N(C)CCN(C)C)c(N)cc1Nc1nccc(-c2cn(C)c3ccccc23)n1`, the Potency entry in test [4], in test [1], in test [3] and in test [5] was “inactive” each time.

On to `O=C1C[C@]23C=CCN4CCC5c6cc7c(cc6N1[C@@]5(CC2)C43)OCO7` (some centres undefined), for which the Potency entry in test [4], in test [1], in test [3] and in test [5] was “inactive” throughout.

As for `Nc1nc2c(s1)CCN(Cc1ccc(Cl)cc1)CC2`, the Potency result in test [4], in test [1], in test [3] and in test [5] was “inactive” in each case.

As to `COc1cc(C2OC(c3ccc(OC)c(OC)c3)C(C)C2C)ccc1O` (centres undefined), the Potency result in test [3] and in test [5] was “inactive” in each case.

Consider `Cc1nc2ccc(CN(C)c3ccc(C(=O)NC(CCC(=O)O)C(=O)O)s3)cc2c(=O)[nH]1` (centres undefined), for which the Potency entry in test [4], in test [1], in test [3] and in test [5] was “inactive” throughout.

`CC(=O)Nc1cccc(-c2csc(Nc3cc(C)ccn3)n2)c1`: the Potency entry in test [4] and in test [5] was “inactive” throughout. In addition, the Potency in test [1] was 3010 nM (active).

On to `CCC(C(C)O)n1ncn(-c2ccc(N3CCN(c4ccc(OCC5COC(Cn6cncn6)(c6ccc(F)cc6F)C5)cc4)CC3)cc2)c1=O` (centres undefined), for which the Potency result in test [4], in test [1], in test [3] and in test [5] was “inactive” in each case.

`CN1CCC(NC(=O)c2cc(-c3c(O)cc(O)cc3Oc3ccc([N+](=O)[O-])cc3)on2)CC1`: the Potency entry in test [4], in test [1] and in test [3] was “inactive” in each case.

Regarding `C[C@@H](c1ccc2nccn2c1)n1nnc2ncc(-c3cnn(C)c3)nc21`, the Potency entry in test [1], in test [2], in test [3] and in test [5] was “inactive” throughout.

For the compound `Cn1cc(-c2cnn3c(N)c(Br)c(C4CCCNC4)nc23)cn1` (centres undefined), the Potency result in test [4], in test [1], in test [3] and in test [5] was “inactive” in each case.

With `COc1cc(CCc2cc(NC(=O)c3ccc(N4CC(C)NC(C)C4)cc3)n[nH]2)cc(OC)c1` (centres undefined), the Potency entry in test [4], in test [1], in test [2] and in test [5] was “inactive” each time.

As for `Cc1[nH]c(/C=C2\C(=O)Nc3cc(-c4ccccc4)ccc32)c(C)c1CCC(=O)O`, in test [2], the Potency was 670 nM (active). For the same compound, the Potency result in test [5] is “inactive”.

Turning to `C=CC(C)(C)C12CC3C(=O)N4C(CC5(C(C)(C)C=C)c6ccccc6NC45)C(=O)N3C1Nc1ccccc12` (centres undefined), the Potency result in test [4], in test [1], in test [3] and in test [5] was “inactive” each time.

Regarding `CCC(C)(NC(=O)C(CCC(N)=O)NC(=O)C1CC(O)CN1C(=O)C(C)(C)NC(=O)C(C)(C)NC(=O)C(CC(C)C)NC(=O)CNC(=O)C(NC(=O)C(C)(C)NC(=O)C(C)(C)NC(=O)C(C)(C)NC(=O)C(Cc1ccccc1)NC(C)=O)C(C)C)C(=O)N1CC(O)CC1C(=O)NC(C)(C)C(=O)NC(CO)Cc1ccccc1` (centres undefined) (Ac-F[Aib][Aib][Aib]VGL[Aib][Aib][Hyp]Q[Iva][Hyp][Aib][Phe(ol)]; configuration not given here), the activity change, negative = inhibition is -5.56% [at 9.73 µM] in test [4] and -5.79% [at 11.6 µM] in test [1]. In addition, in test [2], the activity change, negative = thiol reactive is 0.987% [at 11.5 µM]. Further, the activity, negative = inhibition in test [3] was -0.795% [at 11.6 µM]. Moreover, the redox activity (% of DA3003) in test [5] was 15.7% [at 11.5 µM].

Regarding `CNC1CN(c2ccc3c(=O)c(C(=O)O)cn(-c4nccs4)c3n2)CC1OC` (centres undefined), the figures for the activity change, negative = inhibition in test [4] and in test [1] were -2.33% [at 9.73 µM] and -6.28% [at 11.6 µM], respectively. The activity change, negative = thiol reactive in test [2] was -3.65% [at 11.5 µM]. For the same compound, in test [3], the activity, negative = inhibition is -7.32% [at 11.6 µM]. Besides, the redox activity (% of DA3003) in test [5] was -6.95% [at 11.5 µM].

`COc1cc2nc(N3CCN(C(=O)COc4c(OC)cccc4C(C)C)CC3)nc(N)c2cc1OC`: the Potency result in test [1], in test [3] and in test [5] was “inactive” in each case.

Consider `CN(C)S(=O)(=O)c1ccc(NC(=S)N2CCC(C(O)(c3ccccc3)c3ccccc3)CC2)cc1`, for which the Potency result in test [1], in test [2], in test [3] and in test [5] was “inactive” each time.

Turning to `CC(C)C[C@@H]1NC(=O)[C@@H]2C[C@@]34C[C@@H]5[C@@]6(C)CCCC(C)(C)C6CC[C@@]5(C)N(c5ccccc53)[C@H]4N2C1=O` (some centres undefined), the Potency result in test [4], in test [1], in test [2], in test [3] and in test [5] was “inactive” each time.

As to `NC(=O)c1cccc2[nH]c(-c3ccc(C4CCCN4)cc3F)nc12` (centres undefined), the Potency result in test [2], in test [3] and in test [5] was “inactive” in each case.

Turning to `Nc1nc(Nc2ccc3c(c2)CCC(N2CCCC2)CC3)nn1-c1cc2c(nn1)-c1ccccc1CCC2` (centres undefined), the Potency result in test [4], in test [1], in test [3] and in test [5] was “inactive” each time.

With `COc1ccnc(CS(=O)c2nc3cc(OC(F)F)ccc3[nH]2)c1OC` (centres undefined), the Potency entry in test [1] and in test [3] was “inactive” each time. Besides, the Potency in test [2] was 21200 nM (active).

In the case of `COc1cc(C(=O)O)ccc1NC(=O)C1NC(CC(C)(C)C)C(C#N)(c2ccc(Cl)cc2F)C1c1cccc(Cl)c1F` (centres undefined), the Potency entry in test [4], in test [2], in test [3] and in test [5] was “inactive” throughout.

For the compound `C=CC(=O)N1CCCC(n2nc(-c3ccc(Oc4ccccc4)cc3)c3c(N)ncnc32)C1` (centres undefined), the Potency entry in test [4], in test [1], in test [3] and in test [5] was “inactive” throughout.

In the case of `Cc1cc2c(F)c(Oc3ncnn4cc(OCC(C)OC(=O)C(C)N)c(C)c34)ccc2[nH]1` (centres undefined), the Potency result in test [4], in test [2] and in test [3] was “inactive” throughout.

As for `COC(=O)c1ccc2c(c1)[nH]c1ncnc(NCCCN3CCCCC3)c12`, the Potency entry in test [1], in test [2], in test [3] and in test [5] was “inactive” throughout.

Turning to `O=C(NCc1cccs1)c1cc2nc(-c3ccco3)cc(C(F)(F)Cl)n2n1`, the Potency entry in test [4], in test [3] and in test [5] was “inactive” each time.

(Values after PubChem BioAssay (NCATS).)
